Screens: PubChem, National Center for Advancing Translational Sciences (NCATS)
In the library only some 8.6% were active in any assay of this set; here they are far more common.
Marburg entry: inhibitors of Marburg virus binding or entry into cells; hit rate 6.5% among 18,000; Marburg virus pseudotype entry/binding inhibition, cell-based; AID 720532; Potency, µM (highest dose often 49.2 µM), for the others: top-dose activity change, negative = inhibition, hits mostly inhibitors
LASV entry inh: Lassa virus entry inhibition. Lassa virus pseudotyped entry inhibition, cell-based qHTS. Potency, µM (top dose mostly 49.2 µM), for the others: at the top dose activity change, negative = inhibition, most hits filed as inhibitors. hit rate 4.1% among 18,000
* hit, by the source's call; ! = a repeat was not active; [ ] = dose if it differs, or a comment. Calls come from the whole dose curve; tested in HEK293 cells. % is set by controls: 0 for no effect and ±100 for the full control effect; potency is the fitted concentration of half-maximal effect.

Results for C=CCC(C)(O)c1cccc(C(F)(F)F)c1 (centres undefined) ?
Marburg entry: 3.3%; LASV entry inh: -10.2%

What do the screens show for `COC(=O)[C@H]1C[C@@]2(CC=C(C)C)C(=O)[C@@](CC=C(C)C)(C(=O)C(C(=O)c3ccccc3)=C2OC)C1(C)C`?
Marburg entry: -31.4%[8.59 µM]; LASV entry inh: -3.2%[8.59 µM]

How did CCN[C@H](C)Cc1cccc(C(F)(F)F)c1 do in these assays?
Marburg entry: -23.8%[107 µM]; LASV entry inh: -14.1%[107 µM]

What do the screens show for `CCCCCC(=O)N1C[C@H](n2cc(COC(=O)c3ccccc3)nn2)[C@@H](O)C[C@H]1c1ccccc1`?
Marburg entry: inconclusive; LASV entry inh: -16.0%

How did Clc1ccc2c(c1)N=C(N1CCNCC1)c1ccccc1N2 do in these assays?
Marburg entry: 10µM*; LASV entry inh: inconclusive

What do the screens show for `CSc1ccc2c(c1)C(N1CCN(C)CC1)Cc1ccccc1S2` (centres undefined)?
Marburg entry: 6.31µM*; LASV entry inh: 22.4µM*!

How did CCOC(=O)CN1C(=O)NC(c2ccc(Br)cc2)C(C(C)=O)=C1C (centres undefined) do in these assays?
Marburg entry: 46.7%[8.59 µM]; LASV entry inh: 38.9%[8.59 µM]
